Measurements: the supplement of paper PMC11732987, “Enantioselective OTUD7B fragment discovery through chemoproteomics screening and high-throughput optimisation” (Communications Chemistry, 2025)

How the values were obtained:
Assay in all cases: log2 ratio of Biotin-Ahx-Ub-VS probe labelling (fragment/DMSO); higher = less target engagement (more negative = stronger competition), active = hit call of the paper (q ≤ 0.05, log2 ratio ≤ -1)
Details in all cases: compound concentration: 200 uM; treatment time: 3 h
USP34 = USP34 (UniProt Q70CQ2)
Outline: (§1)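 Average log2 ratios of fragment over vehicle were obtained by unpaired t-test from global-median-normalised Spectronaut label-free quantities. Proteins with ≥2 unique peptides were included. HEK293T lysate (495 µg per sample) was treated in triplicate with fragment at 200 µM or vehicle for 3 h, then with Biotin-Ahx-Ub-VS at 0.5 µM final for 1 h, and labelled DUBs were NeutrAvidin-enriched and run by diaPASEF LC-MS/MS.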

USP36 = target: T1, USP36 (UniProt Q9P275)
T1 sequence (whole entry): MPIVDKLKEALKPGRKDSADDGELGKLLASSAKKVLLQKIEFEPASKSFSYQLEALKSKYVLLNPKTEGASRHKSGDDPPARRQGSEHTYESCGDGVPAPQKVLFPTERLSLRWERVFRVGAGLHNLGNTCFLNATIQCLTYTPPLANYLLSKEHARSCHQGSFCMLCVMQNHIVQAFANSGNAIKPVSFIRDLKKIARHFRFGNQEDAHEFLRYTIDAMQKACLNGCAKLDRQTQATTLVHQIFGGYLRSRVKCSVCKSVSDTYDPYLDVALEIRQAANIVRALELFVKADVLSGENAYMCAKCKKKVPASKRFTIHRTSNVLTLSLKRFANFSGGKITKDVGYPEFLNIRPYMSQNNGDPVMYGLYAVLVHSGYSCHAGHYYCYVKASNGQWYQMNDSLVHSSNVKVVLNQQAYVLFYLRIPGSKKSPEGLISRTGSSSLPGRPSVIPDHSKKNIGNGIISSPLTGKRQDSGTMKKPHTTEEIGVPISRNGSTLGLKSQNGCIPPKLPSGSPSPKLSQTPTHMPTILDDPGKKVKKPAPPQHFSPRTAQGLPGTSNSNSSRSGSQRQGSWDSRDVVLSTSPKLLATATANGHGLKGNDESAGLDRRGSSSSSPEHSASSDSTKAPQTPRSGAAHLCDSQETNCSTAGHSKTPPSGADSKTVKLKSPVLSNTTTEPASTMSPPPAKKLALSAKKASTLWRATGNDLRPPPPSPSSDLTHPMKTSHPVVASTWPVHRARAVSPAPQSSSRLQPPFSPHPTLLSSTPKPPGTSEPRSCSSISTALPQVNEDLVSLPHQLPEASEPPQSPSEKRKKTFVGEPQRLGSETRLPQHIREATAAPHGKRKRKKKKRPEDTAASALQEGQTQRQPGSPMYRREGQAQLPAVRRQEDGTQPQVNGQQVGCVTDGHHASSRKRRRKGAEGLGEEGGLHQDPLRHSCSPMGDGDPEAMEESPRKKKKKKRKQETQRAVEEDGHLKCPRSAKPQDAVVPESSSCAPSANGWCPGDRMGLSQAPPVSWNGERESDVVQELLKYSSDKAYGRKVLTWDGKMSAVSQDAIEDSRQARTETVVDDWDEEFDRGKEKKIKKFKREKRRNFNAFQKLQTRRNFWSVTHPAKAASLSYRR
Outline: as §1

USP38 = target: T2, USP38 (UniProt Q8NB14)
T2 sequence (whole entry): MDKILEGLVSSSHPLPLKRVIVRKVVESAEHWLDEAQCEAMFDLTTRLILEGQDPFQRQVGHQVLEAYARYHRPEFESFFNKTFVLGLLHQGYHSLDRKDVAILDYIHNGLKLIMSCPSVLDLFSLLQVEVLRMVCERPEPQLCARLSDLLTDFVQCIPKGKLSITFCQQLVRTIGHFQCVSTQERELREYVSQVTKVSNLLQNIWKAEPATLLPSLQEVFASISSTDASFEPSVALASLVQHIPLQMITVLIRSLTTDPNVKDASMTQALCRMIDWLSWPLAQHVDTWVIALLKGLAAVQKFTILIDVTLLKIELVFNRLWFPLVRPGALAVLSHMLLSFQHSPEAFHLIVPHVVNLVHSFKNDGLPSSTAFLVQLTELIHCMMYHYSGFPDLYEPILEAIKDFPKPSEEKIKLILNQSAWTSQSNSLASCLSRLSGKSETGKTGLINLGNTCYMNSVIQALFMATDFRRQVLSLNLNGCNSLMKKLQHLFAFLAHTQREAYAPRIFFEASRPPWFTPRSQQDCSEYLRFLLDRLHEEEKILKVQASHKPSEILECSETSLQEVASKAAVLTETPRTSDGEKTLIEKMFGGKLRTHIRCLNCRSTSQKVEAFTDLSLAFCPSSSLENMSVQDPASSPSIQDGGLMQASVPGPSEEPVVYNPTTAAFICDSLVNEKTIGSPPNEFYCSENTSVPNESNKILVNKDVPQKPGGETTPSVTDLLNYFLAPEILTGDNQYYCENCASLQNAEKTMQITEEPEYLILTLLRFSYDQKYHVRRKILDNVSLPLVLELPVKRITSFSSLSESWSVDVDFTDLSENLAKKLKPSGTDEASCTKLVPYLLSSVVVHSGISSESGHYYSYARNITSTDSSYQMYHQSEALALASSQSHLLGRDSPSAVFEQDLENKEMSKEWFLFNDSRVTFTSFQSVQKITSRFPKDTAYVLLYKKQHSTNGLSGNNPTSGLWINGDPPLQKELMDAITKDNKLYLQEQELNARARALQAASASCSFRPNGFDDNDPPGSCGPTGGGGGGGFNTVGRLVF
Outline: as §1

USP39 = target: T3, USP39 (UniProt Q53GS9)
T3 sequence (whole entry): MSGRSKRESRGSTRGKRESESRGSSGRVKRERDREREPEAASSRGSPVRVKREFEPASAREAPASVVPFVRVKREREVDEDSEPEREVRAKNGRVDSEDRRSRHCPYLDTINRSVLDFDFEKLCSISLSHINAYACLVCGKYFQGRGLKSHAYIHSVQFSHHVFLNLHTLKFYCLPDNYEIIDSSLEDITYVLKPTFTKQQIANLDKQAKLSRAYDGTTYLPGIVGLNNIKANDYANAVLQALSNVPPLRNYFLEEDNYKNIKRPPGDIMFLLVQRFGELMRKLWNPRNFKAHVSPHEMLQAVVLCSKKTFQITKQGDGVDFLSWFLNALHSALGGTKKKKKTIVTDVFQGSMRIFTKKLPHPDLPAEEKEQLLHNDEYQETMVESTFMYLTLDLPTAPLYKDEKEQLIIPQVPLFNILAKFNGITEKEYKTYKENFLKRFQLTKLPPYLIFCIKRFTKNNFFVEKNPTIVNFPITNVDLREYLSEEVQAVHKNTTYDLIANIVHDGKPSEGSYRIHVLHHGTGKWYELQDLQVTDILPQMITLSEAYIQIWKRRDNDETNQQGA
Outline: as §1

USP4 = target: T4, USP4 (UniProt Q13107)
T4 sequence (whole entry): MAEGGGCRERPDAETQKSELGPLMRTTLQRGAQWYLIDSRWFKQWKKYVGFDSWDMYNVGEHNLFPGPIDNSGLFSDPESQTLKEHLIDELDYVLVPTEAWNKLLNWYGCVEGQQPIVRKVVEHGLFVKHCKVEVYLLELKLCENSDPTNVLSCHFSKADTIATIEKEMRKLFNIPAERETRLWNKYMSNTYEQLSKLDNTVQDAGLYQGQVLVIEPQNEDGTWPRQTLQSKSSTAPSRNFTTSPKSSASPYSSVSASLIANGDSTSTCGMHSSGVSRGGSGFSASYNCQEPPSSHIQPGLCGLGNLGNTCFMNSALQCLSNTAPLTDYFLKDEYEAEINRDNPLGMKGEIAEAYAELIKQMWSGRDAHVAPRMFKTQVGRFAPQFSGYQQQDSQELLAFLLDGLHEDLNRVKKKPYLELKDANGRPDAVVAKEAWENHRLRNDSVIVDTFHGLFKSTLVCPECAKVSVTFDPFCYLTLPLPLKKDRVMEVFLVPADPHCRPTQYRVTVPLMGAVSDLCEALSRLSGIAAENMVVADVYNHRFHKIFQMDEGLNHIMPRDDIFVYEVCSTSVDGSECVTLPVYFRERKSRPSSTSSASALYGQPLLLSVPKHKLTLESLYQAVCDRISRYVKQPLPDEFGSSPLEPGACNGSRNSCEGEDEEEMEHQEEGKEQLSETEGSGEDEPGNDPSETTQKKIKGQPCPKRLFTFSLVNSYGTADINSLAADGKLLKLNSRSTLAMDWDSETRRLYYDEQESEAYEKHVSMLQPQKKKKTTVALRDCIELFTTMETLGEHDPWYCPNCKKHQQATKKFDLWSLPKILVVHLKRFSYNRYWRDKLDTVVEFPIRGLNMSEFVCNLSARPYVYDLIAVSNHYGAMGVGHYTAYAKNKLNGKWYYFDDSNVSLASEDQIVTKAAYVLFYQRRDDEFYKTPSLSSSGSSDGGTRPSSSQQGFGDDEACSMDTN
Outline: as §1

Measured: log2 ratio of Biotin-Ahx-Ub-VS probe labelling

Sequence of USP34 (Q70CQ2 whole entry, the tested form may be a part): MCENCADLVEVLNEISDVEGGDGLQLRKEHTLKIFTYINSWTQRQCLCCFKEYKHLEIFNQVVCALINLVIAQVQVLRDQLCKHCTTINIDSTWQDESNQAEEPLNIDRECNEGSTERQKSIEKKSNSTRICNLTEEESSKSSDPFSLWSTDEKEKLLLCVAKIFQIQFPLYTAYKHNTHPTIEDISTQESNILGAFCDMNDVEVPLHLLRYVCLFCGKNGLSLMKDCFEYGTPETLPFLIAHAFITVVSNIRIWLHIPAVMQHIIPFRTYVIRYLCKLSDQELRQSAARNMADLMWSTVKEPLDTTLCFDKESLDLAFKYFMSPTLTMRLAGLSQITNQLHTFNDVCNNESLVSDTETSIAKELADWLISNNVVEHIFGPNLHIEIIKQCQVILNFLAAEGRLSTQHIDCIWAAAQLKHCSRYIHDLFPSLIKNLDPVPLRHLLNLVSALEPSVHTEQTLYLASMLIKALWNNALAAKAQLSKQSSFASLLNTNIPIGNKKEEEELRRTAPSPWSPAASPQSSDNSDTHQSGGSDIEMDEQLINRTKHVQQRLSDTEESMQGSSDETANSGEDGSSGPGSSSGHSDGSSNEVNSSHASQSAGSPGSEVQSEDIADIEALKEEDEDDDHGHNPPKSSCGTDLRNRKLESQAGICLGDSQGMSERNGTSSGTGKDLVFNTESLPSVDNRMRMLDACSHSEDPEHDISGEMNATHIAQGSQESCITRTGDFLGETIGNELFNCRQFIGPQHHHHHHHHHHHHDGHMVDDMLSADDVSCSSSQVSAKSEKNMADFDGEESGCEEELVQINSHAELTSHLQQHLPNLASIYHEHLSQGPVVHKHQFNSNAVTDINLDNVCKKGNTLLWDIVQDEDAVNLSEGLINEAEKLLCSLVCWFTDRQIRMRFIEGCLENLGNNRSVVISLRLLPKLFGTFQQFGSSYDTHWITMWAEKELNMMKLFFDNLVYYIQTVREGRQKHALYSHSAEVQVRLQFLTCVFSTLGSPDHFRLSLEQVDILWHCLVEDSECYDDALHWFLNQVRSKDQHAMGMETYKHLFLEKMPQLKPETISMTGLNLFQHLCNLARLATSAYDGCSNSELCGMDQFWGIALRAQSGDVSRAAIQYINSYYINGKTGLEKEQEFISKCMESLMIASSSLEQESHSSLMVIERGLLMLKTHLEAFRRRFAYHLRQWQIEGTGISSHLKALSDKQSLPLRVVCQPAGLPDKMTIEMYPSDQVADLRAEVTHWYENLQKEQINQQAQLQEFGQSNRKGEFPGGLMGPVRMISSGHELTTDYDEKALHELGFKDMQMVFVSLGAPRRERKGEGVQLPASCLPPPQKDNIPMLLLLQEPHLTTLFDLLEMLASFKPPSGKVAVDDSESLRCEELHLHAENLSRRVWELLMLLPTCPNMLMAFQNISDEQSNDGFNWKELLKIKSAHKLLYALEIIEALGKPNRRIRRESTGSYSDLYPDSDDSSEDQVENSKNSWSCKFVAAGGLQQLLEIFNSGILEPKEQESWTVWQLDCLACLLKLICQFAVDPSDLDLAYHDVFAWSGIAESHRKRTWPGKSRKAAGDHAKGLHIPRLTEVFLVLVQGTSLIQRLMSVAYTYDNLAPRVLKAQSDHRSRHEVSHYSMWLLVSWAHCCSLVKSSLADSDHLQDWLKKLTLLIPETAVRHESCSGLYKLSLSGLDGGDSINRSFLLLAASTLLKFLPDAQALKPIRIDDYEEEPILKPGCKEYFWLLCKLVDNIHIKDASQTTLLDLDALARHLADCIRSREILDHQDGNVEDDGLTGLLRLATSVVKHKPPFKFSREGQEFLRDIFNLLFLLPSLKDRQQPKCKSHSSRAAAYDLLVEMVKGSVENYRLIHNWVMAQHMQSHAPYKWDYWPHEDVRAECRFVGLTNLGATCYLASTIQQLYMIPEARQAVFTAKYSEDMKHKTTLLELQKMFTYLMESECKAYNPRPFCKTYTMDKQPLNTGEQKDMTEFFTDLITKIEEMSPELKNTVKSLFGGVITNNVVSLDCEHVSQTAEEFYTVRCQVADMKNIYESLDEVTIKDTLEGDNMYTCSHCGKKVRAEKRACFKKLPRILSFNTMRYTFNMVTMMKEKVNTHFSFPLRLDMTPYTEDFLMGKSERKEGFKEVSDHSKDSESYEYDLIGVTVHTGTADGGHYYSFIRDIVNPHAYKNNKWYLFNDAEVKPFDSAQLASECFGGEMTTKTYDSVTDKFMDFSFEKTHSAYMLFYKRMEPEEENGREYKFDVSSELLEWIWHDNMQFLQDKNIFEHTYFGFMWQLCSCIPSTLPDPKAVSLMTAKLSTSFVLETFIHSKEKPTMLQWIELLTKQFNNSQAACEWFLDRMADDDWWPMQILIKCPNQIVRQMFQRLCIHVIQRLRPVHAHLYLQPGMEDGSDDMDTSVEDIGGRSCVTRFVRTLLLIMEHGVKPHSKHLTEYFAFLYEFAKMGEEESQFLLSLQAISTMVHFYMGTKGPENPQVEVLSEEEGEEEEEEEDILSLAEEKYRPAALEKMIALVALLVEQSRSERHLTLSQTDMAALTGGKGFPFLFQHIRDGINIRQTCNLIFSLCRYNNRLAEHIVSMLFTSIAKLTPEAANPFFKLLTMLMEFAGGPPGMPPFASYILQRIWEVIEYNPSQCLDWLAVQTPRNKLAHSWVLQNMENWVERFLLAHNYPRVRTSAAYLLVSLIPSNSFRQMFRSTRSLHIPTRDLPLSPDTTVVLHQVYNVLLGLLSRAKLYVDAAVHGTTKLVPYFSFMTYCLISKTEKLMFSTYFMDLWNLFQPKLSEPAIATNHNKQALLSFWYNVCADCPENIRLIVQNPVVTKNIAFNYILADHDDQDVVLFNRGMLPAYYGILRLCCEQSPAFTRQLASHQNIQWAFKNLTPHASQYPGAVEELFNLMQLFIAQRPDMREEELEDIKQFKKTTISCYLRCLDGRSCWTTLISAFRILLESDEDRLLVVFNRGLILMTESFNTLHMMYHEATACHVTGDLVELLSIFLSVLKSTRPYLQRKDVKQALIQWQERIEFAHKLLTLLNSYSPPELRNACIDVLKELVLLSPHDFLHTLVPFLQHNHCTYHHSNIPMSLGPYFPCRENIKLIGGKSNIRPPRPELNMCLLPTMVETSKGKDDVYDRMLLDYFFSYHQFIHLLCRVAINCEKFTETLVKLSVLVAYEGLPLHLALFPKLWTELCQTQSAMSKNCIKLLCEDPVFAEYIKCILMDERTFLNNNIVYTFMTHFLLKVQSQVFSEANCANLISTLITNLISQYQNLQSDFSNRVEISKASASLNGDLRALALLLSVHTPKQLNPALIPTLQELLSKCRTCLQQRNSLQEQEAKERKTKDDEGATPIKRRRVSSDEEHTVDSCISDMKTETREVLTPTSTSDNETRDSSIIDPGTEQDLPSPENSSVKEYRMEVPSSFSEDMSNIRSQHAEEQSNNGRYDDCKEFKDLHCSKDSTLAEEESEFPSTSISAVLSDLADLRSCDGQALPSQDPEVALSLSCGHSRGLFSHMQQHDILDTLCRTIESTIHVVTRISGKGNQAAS

CN(C)S(=O)(=O)c1ccccc1CNC(=O)CCl
inactive: USP34 0.137 | USP36 -0.00554 | USP38 0.218 | USP39 0.237 | USP4 -0.0523
